L3MBTL1 block: inhibitors of human L3MBTL1 | AlphaScreen L3MBTL1–H3K9me1 peptide binding | actives 0.66% (n = 230,000) | Potency, µM (doses to about 57.1 µM), actives largely listed as inhibitors | Q9Y468; also: nearly all actives have a fitted effect of over 60% in size
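First, the protein-peptide complex forms for 30 min at room temperature (L3MBTL1 50 nM, biotinylated H3K9me1 peptide 75 nM). Next, compounds are pin-transferred and incubated 30 min. Finally, AlphaScreen beads are added and read after 30 min.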
BAZ2B inh: inhibitors of human BAZ2B bromodomain | AID 504333 | AlphaScreen BAZ2B-H3K14Ac peptide displacement | actives 4.4% (n = 360,000) | Potency, µM (series often up to 114 µM), hits mostly inhibitors | Q9UIF8; also: nearly all actives have a fitted effect of over 60% in size
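Protein-peptide AlphaScreen: BAZ2B 50 nM, b-H3K14Ac 50 nM, 1x PBS pH 7.4 + 0.01% Tween-20. Preincubation 30 min RT; cpd 30 min RT (top 110 uM); beads 20 min RT, light-protected.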
HP1b binding inh: HP1-beta chromodomain-methylated histone interaction inhibition; AlphaScreen HP1-beta / biotin-H3K9me3 peptide binding; Potency, µM (top dose mostly 114 µM), most hits filed as inhibitors; actives 0.56% (n = 390,000); AID 540317; also: nearly all actives have a fitted effect of over 70% in size
Target sequence (P83916 whole entry, looked up): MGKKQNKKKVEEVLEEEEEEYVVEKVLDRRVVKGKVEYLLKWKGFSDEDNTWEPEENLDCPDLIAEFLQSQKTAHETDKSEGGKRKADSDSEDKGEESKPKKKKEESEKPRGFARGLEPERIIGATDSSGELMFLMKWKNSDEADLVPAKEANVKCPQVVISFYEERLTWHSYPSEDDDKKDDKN
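HP1-beta protein (50 nM final) preincubated 30 min at room temperature with biotinylated H3(1-18)K9me3 peptide (50 nM) in PBS pH 7.4, 0.01% Tween-20, then compound added for 30 min. AlphaScreen streptavidin donor/nickel chelate acceptor beads (10 ug/mL final), 30 min dark, luminescence read.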
PI5P4Ka inh: inhibitors of human PI5P4K alpha; P48426; PI5P4Kalpha enzyme, ADP-Glo luminescence, 60 min; hits give low values; max response, %; actives 1.2% (n = 330,000); active = max response of -50% or lower; inconclusive = between -30% and -50%; inactive = -30% or higher; also: value at the top dose of about 77 µM
Target sequence (P48426 whole entry, looked up): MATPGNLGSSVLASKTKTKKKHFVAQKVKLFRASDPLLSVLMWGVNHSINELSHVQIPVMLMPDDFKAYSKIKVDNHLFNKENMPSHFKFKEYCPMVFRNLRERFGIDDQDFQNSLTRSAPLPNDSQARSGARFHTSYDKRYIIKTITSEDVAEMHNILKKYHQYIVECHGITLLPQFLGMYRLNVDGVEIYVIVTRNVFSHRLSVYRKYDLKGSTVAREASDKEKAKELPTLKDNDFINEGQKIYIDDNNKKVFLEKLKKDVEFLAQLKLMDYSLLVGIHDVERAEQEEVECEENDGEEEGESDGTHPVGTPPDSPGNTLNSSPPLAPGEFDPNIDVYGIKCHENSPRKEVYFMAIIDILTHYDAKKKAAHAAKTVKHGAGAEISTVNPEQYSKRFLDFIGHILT
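Compounds were pin-transferred onto PI5P4Kalpha and substrate in HEPES pH 7.4 buffer with EGTA, CHAPS and 5% DMSO. ATP (5 microM final) started the reaction, which ran 60 minutes at room temperature before ADP-Glo detection.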
JMJD2A Tudor inh: inhibitors of human JMJD2A Tudor domain; AlphaScreen JMJD2A-Tudor / H3K4me3 peptide binding; Potency, µM (doses to about 114 µM), most hits filed as inhibitors; AID 504339; actives 4.4% (n = 390,000); also: nearly all actives have a fitted effect of over 50% in size
G9a block: G9a (human) methyltransferase inhibition | G9a H3K9 monomethylation, AlphaScreen, 2 h | actives 8.8% (n = 350,000) | AID 504332 | Potency, µM (doses to about 102 µM), hits mostly inhibitors | Q96KQ7; also: nearly all actives have a fitted effect of over 75% in size
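Quantitative HTS format: methyltransferase activity on a biotin-tagged H3K9 peptide is measured by AlphaScreen, using a rabbit anti-monomethyl-H3K9 antibody with streptavidin donor and anti-IgG acceptor beads. Final levels are 20 nM enzyme, 500 nM peptide, 20 uM SAM; 2 h RT.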
Numbers stand for hits; . = inactive; ? = inconclusive; / = no result given; [ ] = another dose, or the depositor's remark. Hits are enriched below; roughly 11% of the tested compounds scored in any of these assays. Unless noted, calls follow the shape of the dose curve; as a rule, active = well fitted inhibition curve with a large enough effect; inconclusive = small, poorly fitted or top-dose-only effect; inactive = no such curve, though single readings can be large or run the other way.

SMILES | L3MBTL1 block | BAZ2B inh | HP1b binding inh | PI5P4Ka inh | JMJD2A Tudor inh | G9a block
O=C(CN1CCN(C(=O)C2CCCO2)CC1)Nc1ccc(Cl)c(Cl)c1 (stereo not given) | / | . | . | . | . | 79µM
Cc1cc(C)cc(NC(=O)CSc2nc3sc4c(c3c(=O)[nH]2)CCCC4)c1 | / | . | . | / | . | .
CCc1ccc(NC(=O)Cn2c(=O)n(-c3ccc(Cl)c(Cl)c3)c(=O)c3c(C)c(C)sc32)cc1 | / | . | . | / | . | .
Cn1cccc1C(=O)N1CCC2(CCCN(Cc3ccccc3)C2)CC1 | / | / | / | / | / | .[12.7 µM]
Oc1ccc(C2Nc3cccc4cccc(c34)N2)c(O)c1 | . | ? | 18µM | ? | 79µM | 45µM
Cc1nnsc1NC(=O)OCC(C)(C)C | . | . | . | . | . | 50µM
Cc1cccc(N(C)C(=O)CCS(=O)(=O)c2ccc3c(c2)oc(=O)n3C)c1 | / | . | . | / | . | 2.8µM
Cc1nc2ncccn2c1-c1csc(Nc2ccc(N(C)C)cc2)n1 | ? | 32µM | ? | . | 28µM | 7.9µM
CC1(C)Cc2ccccc2C(NNC(=O)c2ccccn2)=N1 | / | 32µM | . | . | 45µM | .
CC(=O)c1cccc(NC(=O)c2c(C)nn(-c3ccc(F)cc3)c2-n2cccc2)c1 | / | . | . | / | . | .
Cc1ccc(Cn2c(C)c(CNCC(C)c3ccccc3)c(C(=O)O)c2C)cc1 (stereo not given) | / | ? | . | / | . | .
O=C1CN(C(=O)Nc2ccccc2Cl)C(c2ccccc2)c2c(sc3c2CCCC3)N1 (stereo not given) | / | . | . | / | . | .
COc1ccc(CCNS(=O)(=O)c2ccc(F)c(C(=O)Nc3ccc(Cl)cc3)c2)cc1OC | / | . | . | / | . | .
Cc1cc(N2CCN(c3ccccc3)CC2)nc2ccccc12 | . | . | . | . | . | .
CCOc1ccccc1NC(=O)CN1C(=O)C2(SCC(=O)N2c2ccc(C)cc2)c2ccccc21 (stereo not given) | / | . | . | / | . | .
S=C(NCc1ccc2[nH]c3c(c2c1)CCCC3)Nc1ccccc1Cl | . | 35.5µM | ? | . | 50.1µM | 39.8µM
COc1ccc(F)cc1-c1cc(NC=O)c2ncc(-c3cccc(C(=O)N(C)C)c3)n2c1 | / | / | / | -51 | / | /
O=C1Nc2ccc(Br)cc2/C1=N\N=C\C1=C(N2CCOCC2)C(=C/c2ccccc2)/CC1 | / | / | 5µM | . | 3.2µM | /
O=C(N/N=C/c1ccccc1O)C(=O)N1CCCCCC1 | / | 79µM | . | . | ? | .
O=S(=O)(c1ccc(Cl)cc1)c1nnn2c1nc(N1CCCCC1)c1sccc12 | / | . | . | / | . | .
Cc1cccc2cc3c(N)c(C(=O)N4CCc5ccccc54)sc3nc12 | . | . | . | . | . | 1.41µM
CCNc1nc(C23CC4CC(CC(C4)C2)C3)cs1 | / | ? | . | . | . | ?
CCCCCC/C(C)=C1/SC(=S)NC1=O | . | . | . | -71 | . | ?
Cc1occc1C(=O)Nc1ccc(S(N)(=O)=O)cc1 | . | . | ? | . | 22.4µM | /
COc1cc(C(=O)Nc2ccc3[nH]c(=O)sc3c2)cc(OC)c1OC | / | . | . | / | . | .
SMILES | L3MBTL1 block | BAZ2B inh | HP1b binding inh | PI5P4Ka inh | JMJD2A Tudor inh | G9a block
CC(=O)c1c(C(=O)O)[nH]c(C(=O)O)c1C | . | ? | . | . | .[11.4 µM] | 15.8µM
COc1ccc(C(=O)n2nc(-c3ccco3)nc2SC)cc1OC | . | . | . | . | ? | 20µM
Cc1cc(NC(=O)CSc2nnc(-c3ccc([N+](=O)[O-])cc3)o2)no1 | / | 22µM | . | . | 89µM | .
CCOC(=O)c1[nH]cnc1C(=O)NC(C)C | . | . | . | . | 35µM | ?
Cc1csc(C(C#N)C(=O)c2ccncc2)n1 (stereo not given) | ? | . | . | . | . | 50.1µM
CCN1C(=NCC2CC2)N[C@@H](c2ccccc2)C(C(=O)OC)=C1C | . | . | . | . | ? | .[12.7 µM]
O=C(NC(=S)Nc1ccc2c(c1)OCCO2)c1ccccc1 | . | 45µM | ? | / | ? | 40µM
COc1ccc(C(=O)NCC(c2ccc(N(C)C)cc2)N2CCCC2)cc1 (stereo not given) | / | . | . | / | ? | ?
CCN(CC)c1ccc(NC(=O)c2c(C)nn(-c3ccc(F)cc3)c2-n2cccc2)c(C)c1 | / | 35µM | . | / | 32µM | 3.2µM
CCOC(=O)c1ccccc1NC(=O)C(=O)Nc1ccc2nc3n(c(=O)c2c1)CCCCC3 | / | . | . | / | . | .
Cc1cc(=O)oc(C)c1C(=O)Nc1ccc(N(C)C)cc1 | . | . | . | . | . | ?
O=C(O)CCCn1c(=S)[nH]c2c(sc3ccc([N+](=O)[O-])cc32)c1=O | . | ? | . | . | 18µM | 8.9µM
N#Cc1ccc2c(=O)n(-c3ccccc3)sc2c1 | / | / | / | -85.1 | / | /
O=C(COC(=O)c1ccc2ccccc2c1O)NCC(F)(F)F | . | 79µM | . | . | ? | .
COc1cccc(OC)c1C(=O)NC(C)c1ccccc1 (stereo not given) | . | . | . | . | . | .
COc1cc(NC(=O)C(NC(=O)C2CCC(C)CC2)C(C)C)cc(OC)c1OC (stereo not given) | / | . | . | / | . | .
Fc1ccc(C2Nc3cccc4cccc(c34)N2)cc1 | / | ? | ? | . | ? | .[2.33 µM]
CC1(C)CC(=O)c2sc(NS(=O)(=O)c3ccc(Br)cc3)nc2C1 | . | . | . | . | . | 50µM
CCCC(=O)NNc1c2ccccc2nc2ccccc12 | . | . | . | . | . | .
O=C(CCNc1ccc(Cc2ccncc2)cc1)c1ccc([N+](=O)[O-])cc1 | ? | ? | ? | . | 22µM | .
O=C(c1ccc(NC(=S)NCc2ccc(Cl)cc2)cc1)N1CCCCC1 | . | . | . | . | . | .
CNC(=S)N1CCN(c2ccc([N+](=O)[O-])cc2)CC1 | . | . | . | . | . | .
CC(CNC(=O)c1sc2ncccc2c1-n1cccc1)c1ccccc1 (stereo not given) | / | . | . | / | . | .
CCCCCNC(=O)C(c1ccc(C(F)(F)F)cc1)n1c(=O)c(-c2ccco2)nc2ccccc21 (stereo not given) | / | / | / | -60 | / | /
COC(=O)c1ccc(OC(=O)/C=C/c2ccco2)cc1 | / | . | ? | . | . | ?
C=CCn1c(Cc2cccs2)nnc1SCC(=O)c1ccc2ccccc2c1 | / | . | . | / | . | 28µM

Screening data: PubChem BioAssay, National Center for Advancing Translational Sciences (NCATS)
